Results filed as inconclusive are left out. Some structures have more than one record in an assay (separate samples or runs), and their calls can disagree. Unmarked numbers belong to inactive results. The source made the active and inactive calls. Calls come from the whole dose curve; as a rule, active = well fitted inhibition curve with a large enough effect; inconclusive = small, poorly fitted or top-dose-only effect; inactive = flat fitted curve, though single readings scatter.
What follows are compounds tested against Voltage-gated inwardly rectifying potassium channel KCNH2 (Homo sapiens) (UniProt Q12809) (assay: qHTS Assay for Small Molecule Inhibitors of the Human hERG Channel Activity (AID 588834;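 note: lower thallium flux fluorescence means stronger hERG block; nearly all actives have a fitted effect of over 50% in size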; for activity change, negative = inhibition: top concentration of the series differs between compounds)). Conditions: U2OS BacMam hERG, FluxOR thallium flux fluorescence; series mostly up to 46.1 µM; activity change, negative = inhibition: at the top concentration.
Sequence of Voltage-gated inwardly rectifying potassium channel KCNH2 (Homo sapiens) (Q12809 whole entry, looked up): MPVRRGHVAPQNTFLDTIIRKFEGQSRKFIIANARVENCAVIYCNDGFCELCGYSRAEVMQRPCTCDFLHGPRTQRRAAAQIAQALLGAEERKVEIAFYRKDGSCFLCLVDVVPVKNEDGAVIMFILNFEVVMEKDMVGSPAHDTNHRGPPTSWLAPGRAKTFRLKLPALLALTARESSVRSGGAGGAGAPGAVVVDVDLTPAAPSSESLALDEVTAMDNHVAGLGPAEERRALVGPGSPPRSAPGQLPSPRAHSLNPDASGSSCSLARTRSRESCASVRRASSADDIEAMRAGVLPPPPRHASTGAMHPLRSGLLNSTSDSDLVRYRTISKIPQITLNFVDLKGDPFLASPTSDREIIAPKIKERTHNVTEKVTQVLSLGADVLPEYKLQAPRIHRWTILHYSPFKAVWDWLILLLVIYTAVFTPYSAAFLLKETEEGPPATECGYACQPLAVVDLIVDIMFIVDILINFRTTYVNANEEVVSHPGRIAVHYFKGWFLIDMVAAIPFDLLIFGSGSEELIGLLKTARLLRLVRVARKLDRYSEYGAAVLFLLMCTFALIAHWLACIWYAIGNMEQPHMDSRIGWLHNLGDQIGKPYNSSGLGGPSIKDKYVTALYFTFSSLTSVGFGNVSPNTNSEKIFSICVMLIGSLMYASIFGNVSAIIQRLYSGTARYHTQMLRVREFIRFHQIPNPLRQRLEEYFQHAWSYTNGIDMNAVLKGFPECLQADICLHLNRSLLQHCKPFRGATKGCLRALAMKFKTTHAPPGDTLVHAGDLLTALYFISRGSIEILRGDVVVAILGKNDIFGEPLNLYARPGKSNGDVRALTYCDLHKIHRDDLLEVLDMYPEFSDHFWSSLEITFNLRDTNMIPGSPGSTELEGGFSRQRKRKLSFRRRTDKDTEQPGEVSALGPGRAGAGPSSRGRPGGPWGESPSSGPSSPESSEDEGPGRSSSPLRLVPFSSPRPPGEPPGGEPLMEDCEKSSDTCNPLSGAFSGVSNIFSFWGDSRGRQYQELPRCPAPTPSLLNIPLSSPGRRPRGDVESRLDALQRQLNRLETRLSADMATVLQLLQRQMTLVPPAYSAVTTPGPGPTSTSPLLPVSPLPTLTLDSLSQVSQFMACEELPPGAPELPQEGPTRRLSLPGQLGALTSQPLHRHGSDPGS
Summary of the method: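 U2OS cells BacMam-transduced with hERG, 2000 cells/well, compound ~10 min at 37 °C before stimulation buffer. FluxOR thallium flux fluorescence read kinetically on FDSS; decrease indicates block; AC50 from Hill fits.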
% is set by controls: 0 for no effect and ±100 for the full control effect; potency is the fitted concentration of half-maximal effect.

| SMILES | activity change, negative = inhibition | Potency |
| --- | --- | --- |
| Nc1nc(-c2ccccc2)c(Br)c(=O)[nH]1 | 24.1% |  |
| COc1cc(C(=O)NCc2ccc(OCCN(C)C)cc2)cc(OC)c1OC | -2.95% [at 20.6 µM] |  |
| CN1CCC(OC(c2ccccc2)c2ccccc2)CC1 |  | 4.47 µM (active) |
| C[C@@H](O)[C@H]1C(=O)N2C(C(=O)O)=C(S[C@@H]3CN[C@H](CNS(N)(=O)=O)C3)[C@H](C)[C@H]12 | -7.82% |  |
| COc1ccc(C(=O)c2ccccc2O)c(O)c1 | 6.11% [at 20.6 µM] |  |
| CCCCN=C(N)N=C(N)N | 3.31% |  |
| CCCCc1cc2ccccc2c(OCCN(C)C)n1 |  | 7.94 µM (active) |
| NC(=O)C1(N2CCCCC2)CCN(CCCC(=O)c2ccc(F)cc2)CC1 |  | 3.55 µM (active) |
| CCC(CC)(CC(=O)Nc1cccc(/C=C/c2nc(C3CCC3)cs2)c1)C(=O)O | 14% |  |
| O=C(O)P(=O)(O)O | -8.13% |  |
| CCOc1ccccc1OCCN[C@H](C)Cc1ccc(OC)c(S(N)(=O)=O)c1 |  | 14.1 µM (active) |
| NS(=O)(=O)Cc1noc2ccccc12 | 0.213% |  |
| C/C=C/C=N/NC(=O)c1ccncc1 | -1.31% |  |
| Cc1ccccc1OCC(O)CO (stereo not given) | 16.6% |  |
| O=C(c1ccc(F)cc1)C1CCN(CCn2c(=S)[nH]c3ccccc3c2=O)CC1 |  | 0.251 µM (active) |
| CCCCNc1ccc(C(=O)OCCOCCOCCOCCOCCOCCOCCOCCOCCOC)cc1 | 8.12% [at 20.6 µM] |  |
| NS(=O)(=O)c1cc(C(=O)O)cc(N2CCCC2)c1Oc1ccccc1 | -10.7% [at 20.6 µM] |  |
| C#C[C@]1(O)CC[C@H]2[C@@H]3CCc4cc(OC)ccc4[C@H]3CC[C@@]21C | -25% |  |

| SMILES | activity change, negative = inhibition | Potency |
| --- | --- | --- |
| COc1ccc(/C=N/NC(=O)c2ccncc2)cc1OC | 2.11% |  |
| Oc1ccc(Cl)cc1Cc1cc(Cl)ccc1O |  | 28.2 µM (active) |
| COc1cc(N)c(Cl)cc1C(=O)NC1CCN(Cc2ccccc2)CC1 |  | 5.01 µM (active) |
| CCNC(=O)NCc1cccc(Cl)c1 | 7.45% |  |
| CC(C)Nc1cccnc1N1CCN(C(=O)c2cc3cc(NS(C)(=O)=O)ccc3[nH]2)CC1 |  | 8.91 µM (active) |
| COc1ccc(-c2cc(C(F)F)nn2-c2ccc(S(N)(=O)=O)cc2)cc1F | 0.278% |  |
| CC(=O)Nc1ncc([N+](=O)[O-])s1 | 14.3% |  |
| OC(C#CCN1CCCC1)(c1ccccc1)c1ccccc1 |  | 22.4 µM (active) |
| C#C[C@]1(O)CC[C@H]2[C@@H]3CCC4=CC(=O)CC[C@@H]4[C@H]3CC[C@@]21CC | -6.77% |  |
| O=C1C(CCS(=O)c2ccccc2)C(=O)N(c2ccccc2)N1c1ccccc1 (stereo not given) | -3.87% [at 20.6 µM] |  |
| COc1ccc(CCN(C)CCCN2CCc3cc(OC)c(OC)cc3CC2=O)cc1OC |  | 7.94 µM (active) |
| CC(=O)OC[C@H]1O[C@@H](n2ncc(=O)[nH]c2=O)[C@H](OC(C)=O)[C@@H]1OC(C)=O | -2.06% |  |
| Nc1nc(N)c(-c2ccccc2)s1 | 12.8% |  |
| CC(=O)NO | 8.37% |  |
| Nc1ccc(S(=O)(=O)Nc2cnc3ccccc3n2)cc1 | -1.4% |  |
| O=C(O)C(Cc1cc(I)c(O)c(I)c1)c1ccccc1 (stereo not given) | 11.3% |  |
| Nc1ccc(S(=O)(=O)NCc2ccccc2)cc1 | 33.4% |  |
